14-3-3 PPI – alters human 14-3-3 gamma binding to Raf peptide. P61981. FP, 14-3-3gamma / TMR-pS259-Raf peptide binding. inhibition, % at 40 µM. actives 0.19% (n = 160,000). AID 422; in the data active = inhibition above about 30%
Target sequence (P61981 whole entry, looked up): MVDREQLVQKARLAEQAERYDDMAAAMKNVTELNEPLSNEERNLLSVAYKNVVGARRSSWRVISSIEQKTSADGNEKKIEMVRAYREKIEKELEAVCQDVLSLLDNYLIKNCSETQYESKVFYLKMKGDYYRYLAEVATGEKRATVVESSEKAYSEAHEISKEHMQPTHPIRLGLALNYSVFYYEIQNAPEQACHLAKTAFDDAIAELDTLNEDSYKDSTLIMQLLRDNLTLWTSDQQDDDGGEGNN
Large screens that a line does not name were inactive; ! = repeats disagree. This is one part of a sample in which hits are shown more often than they occur.

O=C(NCCC1=CCCCC1)c1ccc(CNS(=O)(=O)c2ccc(F)cc2)cc1	none
O=C(O)c1c(Cl)nc(Cl)c([N+](=O)[O-])c1Cl	none
COC(=O)CC1SC(=O)NC1=Nc1ccc(O)cc1 (stereo not drawn)	none
O=C1c2ccccc2-c2onc3ccc(Nc4ccccc4)c1c23	none
Cc1sc2ncn(CC(=O)NCC(=O)NCc3ccco3)c(=O)c2c1C	none
COc1cc(C=Nc2ccc(N(C)C(C)=O)cc2)ccc1OC(C)=O	none
CCOC(=O)c1sc2nc(CC(=O)OC)nc(Nc3ccccc3OC)c2c1C	none
Cc1nc(Cl)c(C(=O)O)c(C)c1[N+](=O)[O-]	none
CCOC(=O)C1=C(C)NC(C)=C(C(=O)OCC)C1c1ccc(OC)cc1OC	none
COc1cccc(NC(=O)Nc2cc(S(=O)(=O)N3CCC(C)CC3)ccc2N2CCC(C)CC2)c1	none
COc1cc(NCCCC(C)N)c2ncccc2c1 (stereo not drawn)	14-3-3 PPI 69.8
O=[N+]([O-])c1ccc(N2CCN(S(=O)(=O)c3cccc4nsnc34)CC2)c(C(F)(F)F)c1	none
Cn1c(=NC(=O)c2cc(=O)c3ccccc3o2)sc2c3ccccc3ccc21	none
CCn1c(=NC(=O)c2ccc(S(=O)(=O)N3CC(C)OC(C)C3)cc2)sc2cccc(Cl)c21 (stereo not drawn)	none
COc1cc(C=Nc2ccc(O)cc2)ccc1OC(=O)CC1SC(=O)NC1=O (stereo not drawn)	14-3-3 PPI 103.3
CN(C)c1ccc(C=Cc2nc3cc4c(cc3s2)OCO4)cc1	none
Cc1ccccc1NC(=O)c1ccc(C)c(S(N)(=O)=O)c1	none
O=C(O)c1cccc(NC(=O)c2ccc(Br)c(S(=O)(=O)N3CCCC3)c2)c1	none
COc1ccc(Cl)cc1C(=O)Nc1ccc2nc(N3CCC(C)CC3)cc(C)c2c1	none
CN(C)c1ccc(CN(C(=O)c2ccc(Br)cc2)C2CCS(=O)(=O)C2)cc1 (stereo not drawn)	none
Cc1cccc(N(CC(=O)NC2CC3CCC2C3)S(=O)(=O)c2ccccc2)c1C (stereo not drawn)	none
Cc1ccc(NC(=O)c2cn(C3CCCC3)c(=O)c3c2c2ccccc2n3C)nc1	none
CCOc1ccc2[nH]c(=O)c(CN(CC3COCCO3)C(=O)C3CC3)cc2c1 (stereo not drawn)	14-3-3 PPI 39.5
CCOC(=O)c1c(C)nc2cc(C(=O)Nc3ccc(C)c(C)c3)nn2c1C	none
O=C(CSc1nc2c([nH]c3ccccc32)c(=O)n1-c1ccc(F)cc1)Nc1ccccc1F	none
CCOC(=O)c1ccc2c(c1)C1C=CCC1C(C(=O)O)N2 (stereo not drawn)	none
CCOC(=O)C(C)(C)Sc1ncnc2c1c(-c1ccccc1)cn2-c1cccc(F)c1	none
O=C(O)c1ccc2c(c1)C1C=CCC1C(C(=O)O)N2 (stereo not drawn)	14-3-3 PPI 36.3
COc1ccc(C2C(Oc3ccccc3C)C(=O)N2c2cc(C)ccc2C)cc1OC (stereo not drawn)	none
Cc1cccc(N(CC(=O)NC2CCCCC2)S(=O)(=O)c2ccccc2)c1C	14-3-3 PPI 37.6
CCCOC(=O)C1=C(C)NC(=O)NC1c1cccc(OCC)c1 (stereo not drawn)	none
CCOc1ccccc1NC(=O)c1cc2cc3cc(OC)ccc3nc2s1	none
CCOc1ccc2[nH]c(=O)c(CN(Cc3ccccc3)C(=O)N3CCCC3)cc2c1	none
Cc1ccc2c(c1)C(c1ccc(F)cc1)N(C(=O)c1ccc(C(=O)c3ccccc3)cc1)CC(=O)N2 (stereo not drawn)	none
CC(=O)Oc1c(C)cc(O)c2ccccc12	none
C(=CCSc1nc2ccccc2[nH]1)CSc1nc2ccccc2[nH]1	none
COc1cc(NS(=O)(=O)c2ccc(C)cc2)c2ncccc2c1	none
CNc1ccc(OC)c2c1C(=O)c1ccccc1C2=O	none
CC(=O)OCCNc1cc(N2CCN(C)CC2)c2noc3c2c1C(=O)c1ccccc1-3	none
Cc1cccc(Oc2cc([N+](=O)[O-])cc3c2C(=O)Nc2ccccc2O3)c1	none
Cc1ccc2nc(SCC(=O)Nc3cccc(C(F)(F)F)c3)[nH]c2c1	none
Cc1ccccc1CS(=O)(=O)Cc1ccc(C(=O)NCc2ccccn2)o1	14-3-3 PPI 33.5
Cc1cccc(N=c2oc3c(C)ncc(CO)c3cc2C(=O)Nc2ccccc2C)c1	none
COc1ccccc1C1Nc2ccc(C(=O)O)cc2C2C=CCC21 (stereo not drawn)	none
CCOC(=O)C1Nc2ccc(C(=O)O)cc2C2C=CCC12 (stereo not drawn)	none
COc1cc(OC)cc(C(=O)Nc2cc(C(=O)N3CCc4ccccc4C3)ccc2N2CC3CC(C2)c2cccc(=O)n2C3)c1 (stereo not drawn)	none
CCC(=O)Oc1c(-c2ccccc2)c2nc3ccccc3nc2c2ccccc12	none
N#CC1(c2ccccc2)CCC(=O)CC1	none
Cc1cc(=O)oc(C)c1C(=O)NCc1ccccn1	14-3-3 PPI 44.5!
COc1ccccc1C1/C(=C(\O)c2ccc(Cl)cc2)C(=O)C(=O)N1CCCn1ccnc1 (stereo not drawn)	none
COc1cccc2c1C(=O)c1c(O)c3c(c(O)c1C2=O)C[C@@](O)(C(=O)CO)C[C@@H]3O[C@H]1C[C@H](N)[C@H](O)[C@H](C)O1	14-3-3 PPI 57.3
CCC(=O)OCCNc1ccc2noc3c2c1C(=O)c1ccccc1-3	14-3-3 PPI 140.7
CC(C)Nc1cc2c(NC(C)C)onc2c2c1C(=O)c1ccccc1C2=O	14-3-3 PPI 87
Cc1cccc(N(CC(=O)Nc2c(C)cccc2C)S(=O)(=O)c2ccccc2)c1C	none
O=C1c2cccc3cccc(c23)C(=O)N1c1ccccc1	none
Cc1cc(=O)oc(C)c1C(=O)NCc1ccccc1Cl	none
CC(=O)Oc1c(-c2ccccc2)c2nc3ccccc3nc2c2ccccc12	14-3-3 PPI 33.1
NC1=CC(=O)c2cccc3cccc1c23	14-3-3 PPI 80.5!
Cc1ccccc1CS(=O)(=O)Cc1ccc(C(=O)NCc2ccco2)o1	none
CCOC(=O)C1=C(N)N(c2ccc([N+](=O)[O-])cc2)C2=C(C(=O)CCC2)C1c1ccc(C(C)(C)C)s1 (stereo not drawn)	none
O=C(Nc1ncc(-c2ccccc2)s1)c1cc(=O)c2ccccc2o1	none
CCOc1cc(C2c3c(-c4ccc(OC)cc4)n[nH]c3C(=O)N2c2ccc(Br)cc2)ccc1O (stereo not drawn)	none
O=C(Nc1ccc(Cl)cc1)C1CCCN(S(=O)(=O)c2cccc3nonc23)C1 (stereo not drawn)	none
Cc1nnc(C)n1N1C(=O)c2cccc3cccc(c23)C1=O	none
CCOc1ccc(-c2n[nH]c3c2C(c2ccccc2)N(c2ccc(Br)cc2)C3=O)cc1 (stereo not drawn)	14-3-3 PPI 134.1
O=C(CSc1c2c(nc3ccccc13)CCCC2)NCC1CCCO1 (stereo not drawn)	none
O=C1C(=O)N(CCCn2ccnc2)C(c2ccncc2)/C1=C(\O)c1ccc(F)cc1 (stereo not drawn)	none
Cc1ccc(N=Cc2ccc(O)cc2)cc1	none
O=C(O)c1ccc2c(c1)C1C=CCC1C(c1ccccn1)N2 (stereo not drawn)	14-3-3 PPI 62.2
C=CCN1C(=S)NC2c3cccc(OCC)c3OC1(C)C2C (stereo not drawn)	none
COC(=O)c1c(Cl)nc(Cl)c([N+](=O)[O-])c1Cl	14-3-3 PPI 56.0
CCN1CCCC1CNC(=O)C1c2ccccc2C(=O)N(CCOC)C1c1cn(C)c2ccccc12 (stereo not drawn)	none
CC1CC(=O)N(c2ccc(NCCC(c3ccccc3)c3ccccc3)c([N+](=O)[O-])c2)C1=O (stereo not drawn)	none
CC1=CC(=O)N(CCNC(=O)C2CCCNC2=O)C1=O (stereo not drawn)	none
CN(C)CCCNc1ccc([N+](=O)[O-])cc1Cl	none
COc1ccc(/C(O)=C2\C(=O)C(=O)N(CCCn3ccnc3)C2c2ccccc2F)cc1 (stereo not drawn)	14-3-3 PPI 37
Cc1ccc(CNC(=O)c2c(C)cc(=O)oc2C)cc1	none
O=C1Nc2ccccc2Oc2cc([N+](=O)[O-])cc(Oc3ccccc3)c21	none

Screens as filed in PubChem.
